Data taken from PubChem BioAssay (EPA / NIEHS).
Where a structure was tested more than once in an assay, its records may differ in their call. Active and inactive are the calls of the source. How the source made its calls: active means hit-call score of the fitted dose curve at least 0.9, where 1 is the maximum; inactive means score below 0.9.

What follows are compounds tested against Aryl hydrocarbon receptor (Homo sapiens) (UniProt P35869) (assay: ATG_Ahr_CIS: Attagene CIS-FACTORIAL HepG2 Assay for human Aryl Hydrocarbon Receptor (Ahr) (AID 2282930)). Conditions: HepG2 AhR cis-factorial reporter transcription; actives raise or lower the signal.
Sequence of Aryl hydrocarbon receptor (Homo sapiens) (P35869 whole entry, looked up): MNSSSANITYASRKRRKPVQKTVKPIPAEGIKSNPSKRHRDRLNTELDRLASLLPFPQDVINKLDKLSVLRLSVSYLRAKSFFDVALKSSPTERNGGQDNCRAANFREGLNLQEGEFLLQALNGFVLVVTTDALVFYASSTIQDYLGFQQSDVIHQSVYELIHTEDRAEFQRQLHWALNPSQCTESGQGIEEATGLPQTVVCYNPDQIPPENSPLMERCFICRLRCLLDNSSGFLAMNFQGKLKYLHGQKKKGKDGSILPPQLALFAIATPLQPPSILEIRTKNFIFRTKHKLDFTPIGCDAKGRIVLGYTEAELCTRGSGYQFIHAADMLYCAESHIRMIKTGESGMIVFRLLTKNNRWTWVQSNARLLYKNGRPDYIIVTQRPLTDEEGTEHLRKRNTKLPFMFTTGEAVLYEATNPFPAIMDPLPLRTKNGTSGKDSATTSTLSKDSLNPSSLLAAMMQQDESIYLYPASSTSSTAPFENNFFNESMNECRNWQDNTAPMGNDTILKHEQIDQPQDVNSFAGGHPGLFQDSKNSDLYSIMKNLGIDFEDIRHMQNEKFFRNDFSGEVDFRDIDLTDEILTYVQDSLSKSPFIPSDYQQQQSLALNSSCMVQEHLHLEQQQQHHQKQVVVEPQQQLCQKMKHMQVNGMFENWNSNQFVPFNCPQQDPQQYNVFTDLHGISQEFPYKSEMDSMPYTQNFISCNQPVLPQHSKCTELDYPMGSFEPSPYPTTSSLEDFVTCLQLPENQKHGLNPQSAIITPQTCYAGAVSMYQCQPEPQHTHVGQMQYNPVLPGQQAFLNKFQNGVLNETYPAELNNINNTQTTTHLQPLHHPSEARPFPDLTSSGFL
Experimental: ATG_CIS is a cell-based, multiplexed-readout assay that uses HepG2, a human liver cell line, with measurements taken at 24 hours after chemical dosing in a 24-well plate.ATG_Ahr_CIS is one of 52 assay component(s) measured or calculated from the ATG_CIS assay. It is designed to make measurements of mRNA induction, a form of inducible reporter, as detected with fluorescence intensity signals by Reverse transcription polymerase chain reaction (RT-PCR) and Capillary electrophoresis technology.Data from the assay component ATG_Ahr_CIS was analyzed into 1 assay endpoint. This assay endpoint, ATG_Ahr_CIS, was analyzed with bidirectional fitting relative to DMSO as the negative control and baseline of activity. Using a type of inducible reporter, measures of mRNA for gain or loss-of-signal activity can be used to understand the reporter gene at the transcription factor-level as they relate to the gene AHR. Furthermore, this assay endpoint can be referred to as a primary readout, because this assay has produced multiple assay endpoints where this one serves a reporter gene function. To generalize the intended target to other relatable targets, this assay endpoint is annotated to the dna binding intended target family, where the subfamily is basic helix-loop-helix protein.
Human liver HepG2 cells are transiently transfected with multiple reporter transcription units (MRTUs) in 6-well plates using FuGene 6 reagent (Roche; 3 ml FuGene/1 mg DNA). The MRTU constructs are regulated by a cis-regulating element (promoter). […] A major difference between the CIS and TRANS system is that in CIS activities of endogenous TFs are measured, whereas the TRANS assay evaluates changes in activities of exogenous, chimeric NR-Gal4 proteins. […] At the end of 24 hour incubation, total RNA was isolated using TriZol reagent (Invitrogen). The isolated RNA is then reverse-transcribed using oligo(dT) primer and Mo-MLV reverse transcriptase (Invitrogen) with DNAse I (Ambion) treatment for 30 min. The one-tenth of the produced cDNA was amplified by PCR using Taq DNA polymerase (Invitrogen) and two reporter sequence-specific primers. The PCR products were fluorescently labeled by primer extension with 6-arboxyfluorescein (6-FAM) 5'-labeled reporter sequence-specific primer (2 min at 95 C, 20 s at 68 C and 10 min at 72 C) and these products were digested with 5U of HpaI (New England Biolabs) for 2h at 37 C. […] The raw capillary electrophoresis data was processed using Attagraph software (Attagene).
In the case of `Cc1ccc2ccccc2c1C`, the AC50 is reported as 6.24 µM (active). In the case of `CC(=O)C(Cl)C(=O)N(C)C` (stereo not given), the outcome is reported as “inactive”. In the case of `O=C(Cc1ccccc1)c1ccccc1`, the outcome is reported as “inactive”. `CCC(=O)c1ccccc1` was tested, and the outcome was “inactive”. For `CCC(C)c1cccc(C(C)CC)c1O` (stereo not given), the outcome was “inactive”. For `CCCCP(CCCC)CCCC`, the outcome was “inactive”. For `COc1ccc(C=O)cc1OC`, the outcome was “inactive”. In the case of `C=CC(=O)OCCCCCC(C)C`, the outcome is reported as “inactive”. With `CCSC(C)CC1CC(=O)C(C(CC)=NOC/C=C/Cl)=C(O)C1` (stereo not given) the AC50 was 28.4 µM (active). With `COC(=O)c1sccc1S(=O)(=O)NC(=O)Nc1nc(C)nc(OC)n1` the outcome was “inactive”. `COP(=S)(OC)Oc1c(Cl)cc(C)cc1Cl` was tested, and the outcome was “inactive”. For `CCN1CCC2(CC1)COc1cc3c(cc12)N(C(=O)c1ccc(-c2ccc(-c4nnc(C)o4)cc2C)cc1)CC3`, the outcome was “inactive”. For `CCC1(c2ccc(N)cc2)CCC(=O)NC1=O` (stereo not given), the outcome was “inactive”. For `ClC(Cl)=C(Cl)C(Cl)=C(Cl)Cl`, the AC50 was 71.4 µM (active). For `Clc1ccc(COC(Cn2ccnc2)c2ccc(Cl)cc2Cl)cc1` (stereo not given), the outcome was “inactive”. With `Nc1ccc(N=Nc2ccc(-c3ccc(N=Nc4c(S(=O)(=O)O)cc5cc(S(=O)(=O)O)c(N=Nc6ccccc6)c(O)c5c4N)cc3)cc2)c(N)c1` the outcome was “inactive”. For `CCOP(=S)(OCC)Oc1nc(Cl)c(Cl)cc1Cl`, the AC50 was 2.35 µM (active). `COC[C@H](C)N(C(=O)CCl)c1c(C)csc1C` was tested, and the outcome was “inactive”. In the case of `CN(C)N=O`, the outcome is reported as “inactive”. For `c1cc[c]([Hg][c]2ccccc2)cc1`, the outcome was “inactive”. In the case of `Fc1ccc(C2(Cn3cncn3)OC2c2ccccc2Cl)cc1` (stereo not given), the AC50 is reported as 13.3 µM (active). `Clc1nc(Cl)nc(Cl)n1` was tested, and the AC50 was 69 µM (active). In the case of `Cc1ccccc1C(=O)Nc1cccc(OC(C)C)c1`, the outcome is reported as “inactive”. In the case of `NC(=S)Nc1ccccc1`, the outcome is reported as “inactive”. For `N#Cc1ccccn1`, the outcome was “inactive”. In the case of `CCC[CH2][Sn]([CH2]CCC)([CH2]CCC)[O]C(=O)c1ccccc1`, the outcome is reported as “inactive”. With `O=C1CCCN1` the outcome was “inactive”. In the case of `CCOP(=S)(OCC)SCSP(=S)(OCC)OCC`, the outcome is reported as “inactive”. For `ClCCBr`, the outcome was “inactive”. With `COS(=O)(=O)c1ccc(C)cc1` the outcome was “inactive”. `CCCCCCCCCl` was tested, and the outcome was “inactive”. For `COP(=S)(OC)Oc1cc(Cl)c(Cl)cc1Cl`, the AC50 was 11.3 µM (active). `O=C(OC1CCCCC1)c1ccccc1C(=O)OC1CCCCC1` was tested, and the AC50 was 17.4 µM (active). `OCC(O)CCl` (stereo not given) was tested, and the outcome was “inactive”. In the case of `C=CC(=O)N(C)C`, the outcome is reported as “inactive”. For `Oc1cccc2cccnc12`, the outcome was “inactive” and the AC50 was 165 µM (active). `CCCCC(CC)CO[N+](=O)[O-]` (stereo not given) was tested, and the outcome was “inactive”. With `COP(=S)(OC)Oc1ccc(Sc2ccc(OP(=S)(OC)OC)cc2)cc1` the outcome was “inactive”. In the case of `O=C(CCl)CCl`, the outcome is reported as “inactive”.
